The source made the active and inactive calls. Unless noted, the rule behind the calls is not given here.
Columns and labels:
[1] = HepG2 liver cancer cell viability effects, profiling panel, resazurin fluorescence, 24 h, PK04 Diversity Set (AID 1172); details: higher = more signal
[2] = basal S. cerevisiae growth modulation, no modifier, primary screen, OD600, strain BY4716, 24 h, basal condition (AID 1173); details: OD600, 24 h, higher = more signal, called active from +8 up or from −8 down
[3] = MM1S myeloma cell viability, profiling panel, resazurin fluorescence, basal, 24 h, PK04 Diversity Set (AID 1174); details: higher = more signal, called active from +8 up or from −8 down;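 note: MM1S multiple myeloma cell line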
[4] = target: Dihydroorotate dehydrogenase (quinone), mitochondrial (Plasmodium falciparum (isolate 3D7)) (UniProt Q08210); assay: PfDHODH enzyme inhibitors, primary screen, biochemical, C-terminal His tag, absorbance 600 nm (AID 1175); details: DCIP absorbance 600 nm, higher = more signal, called active from +8 up or from −8 down;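 note: recombinant parasite enzyme with a five histidine tag at its C terminus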
Dihydroorotate dehydrogenase (quinone), mitochondrial (Plasmodium falciparum (isolate 3D7)), sequence (Q08210 whole entry, looked up): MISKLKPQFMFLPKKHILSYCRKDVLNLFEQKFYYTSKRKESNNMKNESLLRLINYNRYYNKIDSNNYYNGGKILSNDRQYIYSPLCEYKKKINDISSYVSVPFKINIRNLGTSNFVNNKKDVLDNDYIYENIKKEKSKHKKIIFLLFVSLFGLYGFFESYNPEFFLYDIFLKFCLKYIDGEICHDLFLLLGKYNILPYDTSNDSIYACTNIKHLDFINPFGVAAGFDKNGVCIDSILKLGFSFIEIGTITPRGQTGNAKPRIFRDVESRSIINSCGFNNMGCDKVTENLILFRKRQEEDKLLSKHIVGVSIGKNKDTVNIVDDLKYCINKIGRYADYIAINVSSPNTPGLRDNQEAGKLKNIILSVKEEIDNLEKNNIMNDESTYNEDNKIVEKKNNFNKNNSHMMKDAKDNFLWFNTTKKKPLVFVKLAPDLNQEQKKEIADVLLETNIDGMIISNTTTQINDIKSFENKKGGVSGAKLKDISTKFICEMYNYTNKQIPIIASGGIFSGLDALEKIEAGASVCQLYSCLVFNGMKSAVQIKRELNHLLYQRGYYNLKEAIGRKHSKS

[5] = P. aeruginosa biofilm formation inhibitors, primary screen, strain PAO1, LB-PBS medium, absorbance 600 nm (AID 1176); details: P. aeruginosa PAO1 growth/biofilm, A600, 12 h; higher = more signal
[6] = S. cerevisiae RM11-1a growth modifiers, primary screen, strain RM11-1a, OD600, basal, 24 h (AID 1177); details: OD600, 24 h, higher = more signal, called active from +8 up or from −8 down;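 note: cultures grown under basal conditions with no added stressor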
[7] = E. coli acrAB mutant growth effects, primary screen, E. coli filamentation inducers, strain DRC39, OD650, 24 h (AID 1178); details: higher = more signal, called active from +8 up or from −8 down;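 note: growth measured as culture turbidity by optical density at 650 nm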
[8] = E. coli acrAB mutant growth effects, primary screen, E. coli filamentation inducers, strain DRC39, OD650, 48 h (AID 1179);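 note: screen aims at cell division blockers that make cells filament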; details: E. coli DRC39 delta-acrAB growth, higher = more signal, called active from +8 up or from −8 down
[9] = RPMI8226 myeloma cell viability, profiling panel, resazurin fluorescence, basal, 24 h, PK04 Diversity Set (AID 1180); details: higher = more signal;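 note: RPMI8826 multiple myeloma cell line at 5000 cells per well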
[10] = target: E3 ubiquitin-protein ligase XIAP (Homo sapiens) (UniProt P98170); assay: XIAP binders, primary screen, biophysical, small-molecule microarray, fluorescence 635 nm (AID 1181); details: small-molecule microarray binding, higher = more signal;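 note: score merges 667 nm emission and signal to noise over triplicate slides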
E3 ubiquitin-protein ligase XIAP (Homo sapiens), sequence (P98170 whole entry, looked up): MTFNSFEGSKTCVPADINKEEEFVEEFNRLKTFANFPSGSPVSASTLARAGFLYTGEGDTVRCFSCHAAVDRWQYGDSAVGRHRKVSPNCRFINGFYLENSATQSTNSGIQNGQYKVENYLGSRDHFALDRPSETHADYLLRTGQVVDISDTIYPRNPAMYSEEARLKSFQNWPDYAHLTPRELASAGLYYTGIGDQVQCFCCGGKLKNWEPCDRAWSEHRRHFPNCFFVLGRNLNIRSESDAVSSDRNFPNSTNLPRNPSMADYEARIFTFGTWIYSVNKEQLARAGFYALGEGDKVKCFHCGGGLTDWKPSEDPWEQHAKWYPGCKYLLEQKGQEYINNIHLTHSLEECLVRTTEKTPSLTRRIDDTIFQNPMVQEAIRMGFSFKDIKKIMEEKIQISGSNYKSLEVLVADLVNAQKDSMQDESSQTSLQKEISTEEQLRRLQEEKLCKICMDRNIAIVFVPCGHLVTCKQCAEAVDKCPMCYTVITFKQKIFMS

[11] = test system: XIP peptide (Xip251-270) binding; assay: small-molecule binders of XIP peptide, primary screen, biochemical, small-molecule microarray, fluorescence 635/667 nm, 0.1 µg/mL protein (AID 1182); details: fluorescent protein binding, 635 nm, higher = more signal, called active from +8 up or from −8 down
XIP peptide (Xip251-270) = assay: small-molecule binders of XIP peptide, primary screen, biochemical, small-molecule microarray, fluorescence 635/667 nm, 0.5 µg/mL protein (AID 1183); details: small-molecule microarray binding, fluorescence 635 nm; higher = more signal
[12] = Plasmodium falciparum growth inhibition, primary screen, strain 3D7, DAPI fluorescence, 100 nL (AID 1184);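 note: parasites grown inside human red blood cells in medium with human serum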; details: P. falciparum 3D7 growth, 3 d, higher = more signal
[13] = target: Homeobox protein Hox-A13 (Mus musculus) (UniProt Q62424); assay: inhibitors of HoxA13-DNA binding, primary screen, biochemical, fluorescence polarization, labeled oligonucleotide (AID 1185); details: 15 min, higher = more signal, called active from +8 up or from −8 down
Homeobox protein Hox-A13 (Mus musculus), sequence (Q62424 whole entry, looked up): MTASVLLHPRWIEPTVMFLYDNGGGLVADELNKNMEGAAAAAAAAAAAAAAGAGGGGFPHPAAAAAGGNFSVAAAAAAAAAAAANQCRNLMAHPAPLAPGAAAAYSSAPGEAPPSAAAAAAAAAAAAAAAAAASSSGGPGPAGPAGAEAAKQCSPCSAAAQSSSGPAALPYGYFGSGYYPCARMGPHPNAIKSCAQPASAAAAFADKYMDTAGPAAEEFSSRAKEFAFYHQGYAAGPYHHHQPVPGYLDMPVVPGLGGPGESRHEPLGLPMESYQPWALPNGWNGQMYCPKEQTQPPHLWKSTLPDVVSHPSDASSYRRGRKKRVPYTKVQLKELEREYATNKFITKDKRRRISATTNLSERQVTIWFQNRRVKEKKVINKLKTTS

[14] = inhibitors of hydroxyurea-induced Chk1 phosphorylation, primary screen, imaging, HeLa, phospho-Chk1 antibody, percent positive cells (AID 1186); details: hydroxyurea-induced phospho-Chk1 immunofluorescence imaging, higher = more signal
[15] = inhibitors of hydroxyurea-induced Chk1 phosphorylation, primary screen, imaging, HeLa, phospho-Chk1 nuclear intensity (AID 1187); details: hydroxyurea-induced phospho-Chk1 immunofluorescence imaging, higher = more signal

Row | SMILES | z-score [1] | z-score [2] | z-score [3] | composite z-score [4] | z-score [5] | z-score [6] | z-score [7] | z-score [8] | z-score [9] | composite z-score [10] | composite z-score [11] | composite z-score (XIP peptide (Xip251-270)) | z-score [12] | z-score [13] | z-score [14] | z-score [15]
1 | COCCOC(=O)N1C(=O)[C@@]2(c3cc(C#CCCO)ccc31)[C@H](C(=O)N1CCc3cc(OC)c(OC)cc3C1)[C@H]1C(=O)O[C@H](c3ccccc3)[C@H](c3ccccc3)N1[C@@H]2c1ccccc1OCCO | 0.713 | 1.68 (inactive) | 0.208 (inactive) | 0.0306 (inactive) | 1.38 (inactive) | 2.69 (inactive) | 0.497 (inactive) | 0.74 (inactive) | 1.01 | -0.0945 | 0.21 (inactive) | 0.805 | -2.18 | 0.554 (inactive) | 0.0905 (inactive) | 0.534 (inactive)
2 | CCOC(=O)C1=CCC(c2cc3ccccc3[nH]2)N(S(=O)(=O)c2ccccc2[N+](=O)[O-])C1 (centres undefined) | -0.0211 | 1.08 (inactive) | -1.08 (inactive) | -0.242 (inactive) | 0.546 (inactive) | -0.16 (inactive) | -0.591 (inactive) | 0.158 (inactive) | -1.62 | -0.014 | -0.212 (inactive) | 0.817 | -0.65 | -1.5 (inactive) | -0.285 (inactive) | -0.518 (inactive)
3 | O=C1NC(=O)C2C1C=CC(C(O)c1cccc(O)c1)N2Nc1ccc(Cl)cc1Cl (centres undefined) | -1.79 | -13.3 (active) | -1.31 (inactive) | 1.03 (inactive) | 0.695 (inactive) | 0.915 (inactive) | -0.526 (inactive) | -3.39 (inactive) | -1.69 | -0.039 | -0.186 (inactive) | 0.199 | -0.0722 | -5.1 (inactive) | 0.684 (inactive) | 0.194 (inactive)
4 | CCCCN1CC=CC23O[C@@H]4C=CCOC(=O)[C@@H]4[C@H]2C(=O)N(CCO)[C@@H]3C1=O (some centres undefined) | -0.394 | 1.31 (inactive) | -0.202 (inactive) | -0.161 (inactive) | -0.208 (inactive) | -0.322 (inactive) | 0.233 (inactive) | 0.109 (inactive) | -0.236 | -0.239 | 0.64 (inactive) | -0.964 | 1.12 | -3.84 (inactive) | -0.338 (inactive) | -0.424 (inactive)
5 | O=C1O[C@H](c2ccccc2)[C@H](c2ccccc2)N2[C@H]1[C@@H](C(=O)N1CCN(c3ncccn3)CC1)[C@]1(C(=O)Nc3ccccc31)[C@H]2c1ccc(O)cc1 | -0.291 | 0.688 (inactive) | -0.73 (inactive) | 0.447 (inactive) | 0.641 (inactive) | 2.29 (inactive) | 0.179 (inactive) | 0.481 (inactive) | -1.2 | -0.13 | 0.0016 (inactive) | 0.458 | -0.976 | -1.2 (inactive) | 0.746 (inactive) | 1.46 (inactive)
6 | COCC1=C([C@H](O)CCc2ccccc2)[C@H](CO)n2c(=O)n(-c3ccccc3)c(=O)n2C1 | -0.236 | -3.02 (inactive) | 0.0444 (inactive) | -0.855 (inactive) | 0.188 (inactive) | -1.94 (inactive) | 1.19 (inactive) | 1.32 (inactive) | 0.113 | -0.0848 | 0.625 (inactive) | -0.0859 | 0.0736 | -3.09 (inactive) | -0.48 (inactive) | 1.51 (inactive)
7 | C#CCN(C/C=C/c1ccccc1)[C@H](CO[Si](C)(C)C(C)(C)C)c1ccccc1 | -0.355 | 0.571 (inactive) | -0.668 (inactive) | -0.26 (inactive) | 0.167 (inactive) | 0.244 (inactive) | -1.38 (inactive) | -1.59 (inactive) | -0.764 | -0.295 | 0.141 (inactive) | 0.0247 | -0.775 | -0.229 (inactive) | 0.229 (inactive) | -0.274 (inactive)
8 | COc1ccc(CC[C@H](O)c2cccc(OCC(=O)OC(C)(C)C)c2)cc1 | 0.657 | -4.45 (inactive) | -0.25 (inactive) | -1.82 (inactive) | 0.475 (inactive) | 0.69 (inactive) | 0.791 (inactive) | 0.573 (inactive) | -0.204 | -0.121 | 0.809 (inactive) | 0.662 | -1.03 | -5.52 (inactive) | -0.0884 (inactive) | 0.27 (inactive)
9 | COCCOC(=O)N1C(=O)[C@@]2(c3cc(C#Cc4ccc(OC)cc4)ccc31)[C@H](c1ccc(OCCO)cc1)N1[C@H](c3ccccc3)[C@H](c3ccccc3)OC(=O)[C@H]1[C@@H]2C(=O)N1CCCCCCC1 | -0.266 | 0.376 (inactive) | 0.699 (inactive) | -1.31 (inactive) | 2.17 (inactive) | 0.277 (inactive) | 0.0117 (inactive) | 1.19 (inactive) | 0.746 | 0.0162 | 0.92 (inactive) | 0.768 | -2.09 | -15.8 (active) | -0.318 (inactive) | -0.217 (inactive)
